# Bioassay records from PubChem.
# NRP1-CendR mod: NRP-1/CendR interaction modulation | AID 602438 | inhibition, % at 25 µM | FAM-RPARPAR peptide binding to NRP-1, fluorescence polarization | actives 0.85% (n = 360,000);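 active = inhibition or corrected inhibition above about 18%, plus a signal ratio from 0.5 to 1.5, limit read from the data, passing the limit was not always enough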
# Target sequence (O14786 whole entry, looked up): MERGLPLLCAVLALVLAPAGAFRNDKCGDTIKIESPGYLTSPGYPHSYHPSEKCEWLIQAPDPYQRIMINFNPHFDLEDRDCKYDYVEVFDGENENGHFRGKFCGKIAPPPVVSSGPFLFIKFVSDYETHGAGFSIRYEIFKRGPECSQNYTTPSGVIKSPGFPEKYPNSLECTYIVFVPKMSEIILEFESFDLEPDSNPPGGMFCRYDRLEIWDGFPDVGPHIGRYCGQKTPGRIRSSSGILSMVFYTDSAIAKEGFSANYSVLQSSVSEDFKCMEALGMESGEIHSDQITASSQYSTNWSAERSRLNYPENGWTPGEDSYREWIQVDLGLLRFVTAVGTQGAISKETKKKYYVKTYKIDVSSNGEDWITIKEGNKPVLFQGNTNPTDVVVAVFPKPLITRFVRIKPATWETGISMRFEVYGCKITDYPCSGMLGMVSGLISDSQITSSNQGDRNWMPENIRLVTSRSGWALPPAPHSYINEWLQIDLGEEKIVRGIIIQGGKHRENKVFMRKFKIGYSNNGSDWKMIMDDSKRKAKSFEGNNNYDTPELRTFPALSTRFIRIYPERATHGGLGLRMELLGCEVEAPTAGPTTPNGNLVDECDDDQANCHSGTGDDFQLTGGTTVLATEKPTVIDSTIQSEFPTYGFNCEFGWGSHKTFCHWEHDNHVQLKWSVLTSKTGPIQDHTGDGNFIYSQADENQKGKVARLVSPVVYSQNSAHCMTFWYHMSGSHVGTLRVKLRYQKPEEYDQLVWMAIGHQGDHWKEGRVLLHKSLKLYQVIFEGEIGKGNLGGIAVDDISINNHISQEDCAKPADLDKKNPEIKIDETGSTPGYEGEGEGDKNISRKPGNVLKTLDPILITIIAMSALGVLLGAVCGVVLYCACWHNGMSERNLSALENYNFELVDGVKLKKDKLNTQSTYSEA
# SKN-1 block: C. elegans SKN-1 inhibition; C. elegans VP596 Pgst-4::GFP/RFP ratio, acrylamide-induced, 24 h; AID 624304; actives 0.49% (n = 360,000); inhibition, % at 21.8 µM;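 active = interference check ratio from 0.5 to 1.5 plus GFP to RFP signal ratio inhibition reaching or exceeding a fixed threshold, cut at about 30% in these data, passing the limit was not always enough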
# F508del corr: correctors of CFTR F508del function in bronchial epithelial cells | CFBE cells, YFP halide quenching; stimulated with forskolin plus potentiator P3; % fluorescence drop versus neutral controls | activity (quench increase), % at 7.58 µM | actives 0.36% (n = 350,000) | AID 720511;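 active = mean added fluorescence quench of at least 8% versus neutral control, with both replicates also reaching 8%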;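 also: cells transiently co-express mutant CFTR-F508del with the halide-sensitive YFP; corrector assay measuring rescue of mutant channel to the surface after 24 h compound exposure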
# ATG4B inhibitor: blocks human ATG4B protease cleavage of LC3 substrate. Q9Y4P1. ATG4B cleavage of LC3-PLA2, NBD-HPC fluorescence, 1 h. inhibition, % at 8.33 µM. actives 0.51% (n = 340,000). AID 504462; in the data active = inhibition above about 40%
# MPTP block: permeability transition pore inhibition; actives 1.4% (n = 360,000); inhibition, % at 10 µM; AID 602449; isolated mouse mitochondria, Ca2+ swelling absorbance, 30 min;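 active = inhibition of 50% or more, scaled per plate between neutral and stimulator controls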;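 also: 0% = DMSO wells given calcium and 100% = 1 mM EGTA wells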
# Rh123 counter: mitochondrial membrane potential, counter-screen; shares compounds with MPTP block; isolated mitochondria, Rhodamine 123 fluorescence; inhibition, % at 10 µM; actives 78% (n = 5,000); in the data active = inhibition above about 22%;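 also: 0% = DMSO vehicle and 100% = positive control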
# MPTP swell DR: dose response confirmation of mitochondrial permeability transition pore inhibitors; actives 58% (n = 780); IC50, µM; isolated mitochondria swelling, absorbance; shares compounds with MPTP block; AID 651561; in the data active = IC50 below about 20 µM
# MPTP counter DR: active in counter-screen for permeability transition pore inhibitors. shares compounds with MPTP block. isolated mitochondria counterscreen, fluorescence read-out. IC50, µM. actives 49% (n = 780); in the data active = IC50 below about 80 µM
# Active calls of the source: *; i = inactive; x = not tested or not shown. An excerpt weighted towards active compounds, which were near 2.7% of everything screened.
SMILES,NRP1-CendR mod,SKN-1 block,F508del corr,ATG4B inhibitor,MPTP block,Rh123 counter,others
O=C(C[C@H]1CC[C@@H]2[C@H](COC[C@@H](O)CN2S(=O)(=O)c2cccc(F)c2)O1)NCCCN1CCOCC1,x,x,0.2,x,x,x,
CN1CCN(C(c2ccc(Br)cc2)c2cc(Cl)c3cccnc3c2O)CC1 (stereo not given),5.1,8.0,-1.1,11.5,76.4*,-21.3,
Cc1nc2ccc(NS(=O)(=O)c3ccc(Br)cc3)cc2s1,-19.0,33.1,-0.7,-7.6,80.8*,98.7*,
COc1cccc(C#Cc2cnc3c(c2)C(=O)N([C@H](C)CO)C[C@H](C)[C@H](CN(C)C)O3)c1,x,x,-2.7,x,x,x,
CN(C)CCN(C(=O)/C=C/c1cccs1)c1nc2ccc(F)cc2s1,-10.7,-4.3,x,-4.6,71.5*,-7.7,MPTP swell DR=12.5*;MPTP counter DR=>80
CCc1ccc(NC(=O)Nc2ccc3c(c2)N(C)C(=O)CS3)cc1,-8.8,2.4,1.6,-17.2,56.1*,70.3*,
CCn1c(SCC(=O)Nc2cc(C)ccc2C)nc2c(c1=O)SC(C)C2 (stereo not given),1.1,5.7,0.9,-4.7,0.5,x,
C[C@@H]1CN([C@H](C)CO)C(=O)c2cc(NC(=O)CCCN(C)C)ccc2O[C@@H]1CN(C)C(=O)Nc1ccc2c(c1)OCO2,x,x,-3.2,x,x,x,
C=CCN1C(=O)/C(=C\C=C2\N(C)c3ccccc3C2(C)C)SC1=S,-66.0,71.0,5.3,-7.9,21.5,x,
CCN1CCN(c2cc(-c3ccccc3)nc3cc(-c4cccc(F)c4)nn23)CC1,-1.9,20.5,x,-8.1,99.3*,-22.7,MPTP swell DR=11.2*;MPTP counter DR=>80
O=C(C[C@H]1C[C@H]2c3cc(NS(=O)(=O)c4ccc(F)cc4)ccc3O[C@H]2[C@@H](CO)O1)NCc1cccnc1,x,x,1.2,x,x,x,
CC(NC(=S)Nc1ccc(S(=O)(=O)N2CCOCC2)cc1)C1CC2CCC1C2 (stereo not given),10.5,-0.4,x,30.8,93.3*,92.4*,
Cc1ccc(NC(=O)COC(=O)c2ccccc2-c2nc3ccccc3s2)c(C)c1,-1.6,-0.1,-2.1,14.5,3.8,x,
O=C(NNC(=O)c1cc2ccccc2cc1O)NC1CCCCC1,-2.6,8.2,-0.5,-9.6,3.8,x,
O=C1/C(=C/c2ccccn2)SC(=S)N1c1ccc(O)cc1,-6.8,8.5,2.5,-6.3,1.5,x,
CN1/C(=C\C=O)C(C)(C)c2ccccc21,-9.7,32.5,0.5,-11.8,1.3,x,
Cc1ccc(-c2cnc3n2CCCCC3)cc1,0.4,-2.9,0.2,-0.5,-1.2,x,
CCOC(=O)c1sc(NC(=O)c2cccc(S(=O)(=O)N(CC)CC)c2)cc1C,1.8,2.0,x,-14.2,51.2*,10.8,MPTP swell DR=>100;MPTP counter DR=<2.5*
O=S(Cc1ccc(Cl)cc1)CC(O)(c1ccccc1)c1ccccc1 (stereo not given),-5.5,1.8,x,5.7,1.0,x,
CCCSc1nsc(NC(=O)Nc2ccc(F)cc2F)n1,7.3,21.2,2.8,-3.1,97.1*,84.8*,
O=C(Nc1nnc(-c2ccccc2Cl)o1)c1nc2ccccc2s1,-26.9,-12.9,0.5,-5.6,95.9*,-8.9,
COc1ccc(NS(=O)(=O)c2ccc(Br)cc2)cn1,-7.2,-12.8,0.7,0.1,-1.6,x,
COc1cccc(OCCn2cc(C(C)=O)c3ccccc32)c1,-6.1,3.7,0.6,-14.5,61.1*,56.2*,
NCC/C=C1/c2ccccc2CSc2ccccc21,15.1,-20.2,x,-9.2,87.5*,-9.4,MPTP swell DR=6.79*;MPTP counter DR=>80
O=C1/C(=C\c2ccccn2)SC(=S)N1c1ccc(S(=O)(=O)Nc2nccs2)cc1,-13.2,7.9,0.7,-5.7,70.5*,47.9*,
SMILES,NRP1-CendR mod,SKN-1 block,F508del corr,ATG4B inhibitor,MPTP block,Rh123 counter,others
Cc1cc(Cl)c(OCCCCN2CCOCC2)c(Br)c1,10.5,-18.4,0.6,4.1,-1.6,x,
C=CC[n+]1ccc(/C=C2\C=Cc3cc(C)ccc3N2CC)c2ccccc21,12.8,37.8*,x,14.6,102.0*,75.9*,
CC(=O)c1cn(CCOc2cc(C)ccc2C)c2ccccc12,6.8,5.8,-0.8,-2.7,97.4*,83.2*,
CCc1ccc(C2C(C#N)=C(N)SC(N)=C2C#N)s1,125.8,2.8,x,0.0,77.4*,56.0*,
COCCNc1nc2c(c(=O)n(C)c(=O)n2C)n1Cc1cccc(C(F)(F)F)c1,-5.0,6.7,x,-5.5,82.3*,70.6*,
Cn1nc(C(F)(F)F)c(-c2ccc(Br)cc2)c1NC(=O)Nc1ccc(F)cc1F,-15.0,13.2,2.9,3.5,76.5*,84.2*,
CCN(CC)CCN1C(=O)c2cccc3cc(N)cc(c23)C1=O,59.6,-23.1,0.4,-5.6,-0.3,x,
O=C(O)/C=C/c1ccc(S(=O)(=O)N(CCO)CCO)cc1,-8.3,2.2,-0.3,1.3,0.8,x,
Cc1noc(C)c1NC(=O)Nc1ccc2c(c1)C(=O)N([C@H](C)CO)C[C@H](C)[C@H](CN(C)Cc1ccccc1)O2,x,x,-1.4,x,x,x,
CCCN(C)C[C@H]1Oc2cc(-c3ccc(C)cc3)ccc2S(=O)(=O)N([C@H](C)CO)C[C@@H]1C,x,x,-1.1,x,x,x,
COc1ccc2[nH]c3c(NCc4ccco4)ncnc3c2c1,x,x,x,3.9,x,x,
Cc1ccc(OCC(=O)c2cc(C)n(Cc3cccs3)c2C)c([N+](=O)[O-])n1,-9.5,14.9,-0.1,-1.0,75.8*,66.8*,
CCCc1nc2sc3c(c2c(=O)n1NC(=O)c1ccco1)CC(C)(C)OC3,0.4,4.5,1.9,2.8,-0.3,x,
CC1CCc2nc3sc4c(c3c(N)c2C1)CCCC4 (stereo not given),-11.5,3.2,x,8.2,88.5*,81.1*,
O=C(O)CSc1c(-c2ccccc2)c2cc(Cl)ccc2[nH]c1=O,-7.1,-2.7,x,8.1,-0.4,x,
Cc1noc(C)c1NC(=O)N(C)C[C@H]1Oc2ncc(C#CC3CC3)cc2C(=O)N([C@@H](C)CO)C[C@@H]1C,x,x,0.0,x,x,x,
O=C(C[C@@H]1CC[C@H]2[C@@H](COC[C@@H](O)CN2C(=O)c2ccccc2)O1)Nc1nccs1,x,x,0.6,x,x,x,
CCOC(=O)N1CCN(C(=O)C[C@H]2C[C@@]3(C(=O)OC)C(=C[C@H](COCc4ccccc4)O[C@@H]3C)N(CCC3=CCCCC3)C2=O)CC1,x,x,1.2,x,x,x,
COc1ccc(NC(=O)Nc2cccc3c2O[C@@H](CN(C)CC2CC2)[C@H](C)CN([C@@H](C)CO)C3=O)cc1,x,x,2.1,x,x,x,
CCn1c(COc2cccc(C)c2C)nnc1SCC(=O)N1CCN(c2ccc(OC)cc2)CC1,6.6,13.9,x,-8.7,60.4*,43.2*,
O=C(c1ccc(F)cc1)N1CCCCN2[C@H](C1)[C@@H](c1ccc(/C=C/c3ccccc3)cc1)[C@@H]2CO,x,x,-0.8,x,x,x,
